Experimental data as given in PubChem BioAssay AID720518 (National Center for Advancing Translational Sciences (NCATS), 2013).
Inconclusive results are not listed. Entries that show only a call come without a potency. Calls of active or inactive are those of the source. The call rests on the fitted dose curve.

Assay: qHTS for Inhibitors of Cell Surface uPA Generation: Wild-type Protective Antigen (WT-PrAg) Counterscreen for Cherry-picked Compounds
Details: cells, WT protective antigen toxicity counterscreen; series mostly up to 115 µM
Potency means the concentration at half of the fitted maximal effect.

Row | Structure (SMILES) | Potency
1 | COC(=O)c1ccccc1NC(=O)Nc1nnc(N2CCCCC2C)s1 (stereo not given) | 58.5 µM (active)
2 | C=CCOC(=O)C1=C[C@H](c2ccc(C(F)(F)F)cc2)[C@@H](CCCO)[C@H](OCC)O1 | inactive
3 | Cc1ccccc1C(=O)Nc1ccccc1N1CCCCC1 | inactive
4 | Cn1c(CN2CCCC2)nc2cc(NC(=O)COc3ccccc3)ccc21 | inactive
5 | COC(=O)/C(C#N)=C/c1c(N2CCN(c3ccccc3)CC2)nc2c(C)cccn2c1=O | inactive
6 | Cc1ccc(C(=O)COc2cc(O)c3c(=O)cc(-c4ccccc4)oc3c2)cc1 | inactive
7 | CC(OC(=O)c1cccc(-n2cnnn2)c1)C(=O)Nc1ccc(F)c(F)c1F (stereo not given) | inactive
8 | CSc1nc(-c2ccccc2)nc(C(Cl)Cl)n1 | inactive
9 | CCc1cc(CC)c(/C=N/NC(N)=O)c(CC)c1 | inactive
10 | COc1cccc2c1Oc1ncccc1N(C(=O)CCC(=O)NCc1ccc(C)cc1)C2 | inactive
11 | CC(NC(=O)C1CCC(C(=O)NC(C)c2ccccc2)CC1)c1ccccc1 (stereo not given) | inactive
12 | COc1ccc(C(=O)NCCCN2CCOCC2)cc1 | inactive
13 | Cc1ccc2c(c1)N(CC(=O)NCCCc1ccccc1)C(=O)c1cccnc1O2 | inactive
14 | CC(C)NC(=O)CN1CCC(c2nc3ccccc3[nH]2)CC1 | inactive
15 | O=C(CSC1=NS(=O)(=O)c2ccccc2N1)Nc1nccs1 | inactive
16 | CCOc1cc(C(=S)N2CCOCC2)ccc1OC(=O)c1cccc(C)c1 | inactive
17 | COc1cccc(NC(=O)c2nnn(CC(=O)Nc3cc(C)cc(C)c3)c2N)c1 | inactive
18 | CCCCNC(=O)C1CCN(S(=O)(=O)c2c(C)noc2/C=C\c2ccc(OC)cc2)CC1 | inactive
19 | Cc1cccc(CNc2ccc(C(CC(N)=O)NC(=O)c3cccc(Br)c3)cc2[N+](=O)[O-])c1 (stereo not given) | inactive
20 | CC(/C=C1\SC(=S)N(CCCC(=O)Nc2ccc(C(=O)O)cc2)C1=O)=C\c1ccccc1 | inactive

Row | Structure (SMILES) | Potency
21 | Cc1cccc(Nc2ccc(NCc3ccccc3)nn2)c1 | inactive
22 | NC(=O)CC(NC(=O)Cc1cccc2ccccc12)c1ccc(N2CCN(c3ccccc3)CC2)c([N+](=O)[O-])c1 (stereo not given) | inactive
23 | CC(C)OC(=O)Nc1ccc(-c2ccc(NC(=O)OC(C)C)cc2Cl)c(Cl)c1 | inactive
24 | COc1cc(NC(=S)NCCc2ccc(S(N)(=O)=O)cc2)c(OC)cc1Cl | inactive
25 | COc1ccc(C(=O)OCC(=O)N(C)C2CCS(=O)(=O)C2)cc1S(=O)(=O)N(C)Cc1ccccc1 (stereo not given) | inactive
26 | C[C@H](CO)N1C[C@H](C)[C@@H](CN(C)C(=O)Nc2ccccc2)Oc2ccc(NC(=O)Cn3cnnn3)cc2C1=O | inactive
27 | O=C(CSc1ccc(Cl)cc1)N1CCCC1 | inactive
28 | CC1CS(=O)(=O)CCN1N=Cc1ccc([N+](=O)[O-])o1 (stereo not given) | inactive
29 | Cc1cccc(C(=O)NC2CCN(CC(=O)N3CCOCC3)CC2)c1 | inactive
30 | C=CS(=O)(=O)c1ccc(Oc2ccc(S(=O)(=O)C=C)cc2)cc1 | 65.6 µM (active)
31 | CCOC(=O)C1=C(C)N(Cc2ccccc2)C(=O)NC1c1ccc(OC)cc1 (stereo not given) | inactive
32 | CCN(CC)S(=O)(=O)c1cc(NC(=O)COC(=O)C2CCC2)ccc1C | inactive
33 | COc1ccc(-c2nn(CCC#N)cc2C(=O)Nc2ccccc2)cc1OC | inactive
34 | CC/C(=N\Nc1ccccc1[N+](=O)[O-])c1ccc(O)cc1 | inactive
35 | COc1ccc(N(CN2C(=O)c3ccccc3C2=O)C(=O)C(C)C)cc1 | inactive
36 | CCn1c(=O)cc(C(=O)OC)sc1=Nc1ccc(F)c(F)c1 | inactive
37 | CN1CC[C@]23c4ccccc4N[C@H]1[C@]21CCN(C)[C@H]3Nc2ccccc21 | inactive
38 | CCOc1ccccc1C(=O)NC1CCN(CC(=O)Nc2cc(OC)ccc2OC)CC1 | inactive
39 | COCCNS(=O)(=O)c1cc(OC)c(C)cc1C | inactive
40 | O=C(CSc1ccc([N+](=O)[O-])cn1)Nc1nccs1 | inactive
